An excerpt weighted towards active compounds, which were near 11% of everything screened.
ALDH1A1 block – ALDH1A1 (human) enzyme inhibition; P00352; AID 1030; Purified ALDH1A1, NADH fluorescence, propionaldehyde substrate; actives 7.3% (n = 220,000); Potency, µM (series often up to 75.3 µM), without a hit: top-dose activity, negative = inhibition, hits mostly inhibitors;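 note: potency is the fitted concentration of half-maximal effect; plate controls were no enzyme wells and a reference inhibitor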
Target sequence (P00352 whole entry, looked up): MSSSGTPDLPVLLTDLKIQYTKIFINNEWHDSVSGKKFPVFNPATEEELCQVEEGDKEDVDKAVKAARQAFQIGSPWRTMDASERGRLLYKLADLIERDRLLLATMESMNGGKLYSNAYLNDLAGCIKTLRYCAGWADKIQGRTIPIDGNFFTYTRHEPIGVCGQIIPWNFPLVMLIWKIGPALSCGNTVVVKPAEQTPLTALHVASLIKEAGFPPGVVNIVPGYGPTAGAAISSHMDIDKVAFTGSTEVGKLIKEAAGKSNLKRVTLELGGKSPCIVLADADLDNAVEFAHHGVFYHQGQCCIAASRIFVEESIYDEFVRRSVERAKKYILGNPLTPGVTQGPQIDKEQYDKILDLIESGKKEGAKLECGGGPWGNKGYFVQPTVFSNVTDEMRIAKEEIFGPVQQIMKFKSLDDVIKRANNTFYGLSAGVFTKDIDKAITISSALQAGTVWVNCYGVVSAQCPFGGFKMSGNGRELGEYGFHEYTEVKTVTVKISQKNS
PNC assembly inh – perinucleolar compartment assembly inhibition; PC3M PTB-GFP, PNC prevalence imaging, 16 h; hits give low values; activity change (PNC), negative = inhibition, % at 10 µM; actives 3.1% (n = 140,000); AID 2417;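 active = readout at or below -70, meaning at least 70% loss of cells showing the perinucleolar compartment, a nuclear body marking cancer cells; inconclusive = readout between -30 and a set limit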;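 note: plate controls were DMSO wells for no effect and camptothecin positive control wells for full effect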
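Compounds are pinned in duplicate onto adhered PC3M cells stably expressing GFP-tagged PTB and incubated 16 h at 37 C. Cells are then fixed, nuclei stained with Hoechst, and PNC-positive cells counted.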
KDM4E inh – inhibitors of human JMJD2E histone demethylase. B2RXH2. JMJD2E catalytic domain, FDH-coupled NADH fluorescence (FDH is formaldehyde dehydrogenase). Potency, µM (series often up to 57.1 µM), for the others: at the highest dose activity change, negative = inhibition, usual class: inhibitors. actives 1.6% (n = 230,000). AID 2147;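 note: potency is the fitted concentration of half-maximal effect; 0% = wells with enzyme and -100% = buffer wells without enzyme; nearly all actives have a fitted effect of over 50% in size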
HPGD inh – inhibitors of human 15-hydroxyprostaglandin dehydrogenase (HPGD) | purified HPGD, NADH fluorescence kinetic, PGE2 substrate | Potency, µM, without a hit: at the top dose activity change, negative = inhibition, hits mostly inhibitors | actives 4.3% (n = 150,000) | AID 894; note: potency is the fitted concentration of half-maximal effect
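20 nM HPGD preincubated 15 min at room temperature with compound in 50 mM Tris-HCl pH 8, 0.01% Tween 20. Started with 1 mM NAD+ and 30 uM prostaglandin E2; NADH fluorescence (360/450 nm) read 5 times over 30-s intervals, last minus first.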
* hit, by the source's call; ? = inconclusive; nt = not tested or not shown; [ ] = remark or other dose. Unless noted, calls come from the whole dose curve; as a rule, active = well fitted inhibition curve with a large enough effect (not every such curve was filed as active); inconclusive = small, poorly fitted or top-dose-only effect, or another doubt; inactive = no such curve, though single readings can be large or run the other way. Unless noted, % is set by controls: 0 for no effect and ±100 for the full control effect.

SMILES	ALDH1A1 block	PNC assembly inh	KDM4E inh	HPGD inh
CC1(C)NC(=O)N(CC(=O)OCC(=O)Nc2cc(S(=O)(=O)N3CCCCCC3)ccc2Cl)C1=O	?	?	1%	-8%
CC(=O)n1c(Cl)c(NC(=O)CCl)c2ccccc21	22µM*	6	2%	-7%
COc1cc(S(=O)(=O)NCc2ccccn2)c(OC)cc1Cl	-2%	180	3%	-15%
Cc1ccc(NC(=O)CN(C)C(=O)C2COc3ccccc3O2)cc1 (configuration not stated)	4%	nt	-9%	nt
CCn1c(CNC(=O)Cc2ccc(OC)cc2)nnc1SCC(=O)c1ccc(Br)cc1	?	-5	8%	-11%
COc1cc(C#N)c(NC(=O)CN2CCC(C(N)=O)CC2)cc1OC	-2%	nt	-2%	nt
COc1cccc(/C=N/NC(=O)C(=O)N/N=C/c2cccc(OC)c2O)c1O	11%	nt	?	nt
Cc1cccc(OC(=O)C2C(c3ccccc3)C(C(=O)O)C2c2ccccc2)c1 (configuration not stated)	?	?	-10%	0%
N#CC1=C2SCN(Cc3ccco3)CN2C(=O)CC1c1ccc(Cl)cc1 (configuration not stated)	16µM*	-17	?	11µM*
Cn1c(-c2c(N)n(CCc3ccccc3)c3nc4ccccc4nc23)nc2ccccc21	-11%	-11	-17%	-18%
O=C(O)C1CCCN(S(=O)(=O)c2ccc(Br)s2)C1 (configuration not stated)	-1%	nt	7%	nt
COCCn1c(Cc2cccn2C)nnc1SCC(=O)NCc1ccc2c(c1)OCO2	-1%	nt	-10%	nt
COc1ccccc1NCC(=O)N/N=C/c1cccnc1	?	?	6%	-21%
N#CC1=C(N2CCCCC2)c2cc3c(n2C1=O)CCCC3	8.9µM*	0	2%	25µM*
COCCCNC(=O)Cc1coc2ccc3ccccc3c12	3%	nt	-14%	nt
Cc1ccc2cc(CN(CCO)Cc3nnnn3Cc3ccc(F)cc3)c(=O)[nH]c2c1	20µM*	?	?	-12%
CC1CCCCC1NC(=O)COC(=O)c1c2c(nc3ccccc13)/C(=C/c1ccco1)CC2 (configuration not stated)	?	11	16µM*	-26%
COc1ccc2c(c1)C(=O)N(c1ccccc1)C(=O)C2	?	19	?	?
Cc1ccc(-c2nc3ncccn3c2Nc2ccc3c(c2)OCO3)o1	?	-119*	1%	-20%
Nc1nnnn1CC(=O)N/N=C/c1cc([N+](=O)[O-])ccc1O	?	nt	7.9µM*	nt
NC(=O)c1cc(N2C(=O)C=CC2=O)ccc1Cl	0.79µM*	-13	-5%	7.9µM*
COc1ccc(-c2ccc(SCC(=O)c3ccc(F)cc3)nn2)cc1OC	16µM*	nt	-15%	nt
Cn1nc(C(=O)NCc2ccc(F)cc2)c2ccccc2c1=O	1%	6	6%	-9%
CN(c1cccc(Cl)c1)S(=O)(=O)c1cccc(C(=O)Nc2nc3ccccc3[nH]2)c1	6%	?	?	-29%
COC(=O)c1ccc(N2C(=O)CC(N(C)CCc3ccc(OC)c(OC)c3)C2=O)cc1 (configuration not stated)	3.5µM*	-119*	-6%	-12%
SMILES	ALDH1A1 block	PNC assembly inh	KDM4E inh	HPGD inh
CCN(CC)S(=O)(=O)c1ccc(N2CCCC2)c(C(=O)OCC(=O)Nc2cc(C)on2)c1	nt	nt	0%	nt
O=C(CC1COc2ccccc2O1)NCc1ccccc1 (configuration not stated)	-6%	0	-4%	-23%
COc1ccc(-n2c(N3CCN(C)CC3)nc3sc4c(c3c2=O)CCCCC4)cc1	2.8µM*	-16	8%	?
O=C(c1ccco1)N(CCC(c1ccccc1)c1ccco1)Cc1ccccc1 (configuration not stated)	8.9µM*	-20	-8%	-20%
O=C(/C=C/c1ccc(Cl)cc1Cl)NCCSCc1ccccc1	-10%	?	-11%	14µM*
COC(=O)CSc1nnc([C@H](Cc2ccccc2)NC(=O)OC(C)(C)C)o1	-5%	68	-1%	-5%
O=C(C[C@@H](C(=O)O)N1CCOCC1)c1ccccc1	6%[13.5 µM]	nt	nt	-3%
N#C/C(=C\c1ccc(OC(=O)c2ccc(Cl)s2)cc1)c1nc2ccccc2[nH]1	5%	70	?	-19%
CC(CCN(C)C)OC(=O)c1ccc(C(C)c2ccccc2)o1 (configuration not stated)	40µM*	-107*	0%	-6%
COc1cccc(C2=NO[C@@H]3C(=O)N(Cc4ccccc4)C(=O)[C@H]23)c1OC	?	-107*	-4%	?
O=c1[nH]cnc2c1sc(=S)n2-c1ccccc1	10µM*	?	5%	14µM*
COc1ccc(N=C2C(=O)Nc3c(C)cccc32)cc1	14µM*	37	-3%	0%
O=C(c1cccs1)N(Cc1ccco1)Cc1cc2ccccc2[nH]c1=O	?	-117*	?	-14%
Cc1cc(C)nc(SCC(=O)NN)n1	10µM*	nt	-3%	nt
CCN1CCCC1Cn1c(-c2ccccc2)nc2c(NC3CCCCC3)nc(C)nc21 (configuration not stated)	?	nt	?	-24%

Assay outcomes (PubChem BioAssay)
